Each structure is given as a SMILES string. The source made the active and inactive calls. The calls were made as follows: active = hit-call score of the fitted dose curve at least 0.9, where 1 is the maximum; inactive = score below 0.9.

The nature of the assay: Tanguay_ZF_120hpf_DP24: Oregon State University Tanguay Lab 24 Hour Post-fertilization zebrafish Assay for Delayed Development (AID 2284390). The method, then: Tanguay_ZF_120hpf is a whole embryo, multiplexed endpoint assay using zebrafish larvae exposed for 120 hours post fertilization on a 96-well plate.Tanguay_ZF_120hpf_DP24 is […] measured or calculated from the Tanguay_ZF_120hpf assay. It is designed to make measurements of zebrafish development as detected with brightfield microscopy of developing zebrafish embryos.Data from the assay component Tanguay_ZF_120hpf_DP24 was analyzed into 1 assay endpoints. This assay endpoint, Tanguay_ZF_120hpf_DP24, was analyzed in the positive analysis fitting direction relative to DMSO as the negative control and baseline of activity. Using a type of morphology reporter, gain-of-signal activity can be used to understand changes in developmentals as they relate to the whole embryo. To generalize the intended target to other relatable targets, this assay endpoint is annotated to the zebrafish development intended target family, where the subfamily is embryonic morphogenesis.
Zebrafish husbandry: Tropical 5D wild-type adult zebrafish were housed in at an approximate density of 1000 per 100 gallon tank at the Sinnhuber Aquatic Research Laboratory, Oregon State University, Corvallis, OR. Each tank was kept at standard laboratory conditions of 28C on a 14-h light/10-h dark photoperiod in fish water consisting of reverse osmosis water supplemented with a commercially available salt (Instant Ocean). Spawning funnels were placed into the tanks the night prior, and embryos were collected and staged. To increase bioavailability, the chorion was enzymatically removed using pronase (63.6mg/ml, >/= 3.5U/mg, Sigma-Aldrich: P5147) at 4 hours post fertilization (hpf) using a custom automated dechorionator.Chemical exposures: Six hpf dechorionated embryos were placed 1 embryo per well in a 96-well plate prefilled with 90 ul of EM using automated embryo placement systems (AEPS). Ten microliters of each row of dilution plate 2 was added to 2 exposure plates. The final DMSO concentration used was 0.64% (vol/vol). Thirty-two embryos were also exposed to 5uM trimethyltin chloride (positive control). Plates were sealed to prevent evaporation and foil covered to reduce light exposure and kept in a 28C incubator. Embryos were statically exposed until 120 hpf. At 24 hpf, embryos were assessed for photomotor response using a custom photomotor response analysis tool (PRAT) and for developmental toxicity endpoints (MO24: mortality at 24 hpf, DP: developmental progression, SM: spontaneous movement, and NC: notochord distortion). At 120 hpf, locomotor activity was measured using Viewpoint Zebralab and assessed for 13 endpoints. Zebrafish acquisition and analysis program (ZAAP), a custom program designed to inventory, acquire, and manage zebrafish data, was used to collect developmental endpoints as either present or absent (i.e., binary responses were recorded). If mortality occurred for an embryo (at either 24 or 120 hpf), the non-mortality endpoints were not measured.
As to `FC(F)C(F)(F)COCC1CO1` (stereo not given), the outcome was inactive. Then `FC(F)=C(F)C(F)(F)C(F)(F)C(F)(F)C(F)(F)C(F)(F)C(F)(F)F`, with “inactive”; and `OC(O)(C(F)C(O)(O)C(F)(F)F)C(F)(F)F`, with “inactive”. The entry for `O=C(Cl)C(F)(F)C(F)(F)C(F)(F)C(=O)Cl` is “inactive”. Then `C[Si](C)(C)C(F)(F)C(F)(F)C(F)(F)F`, with “inactive”; and `FC(F)(F)COC(OCC(F)(F)F)OCC(F)(F)F`, with “inactive”.

With `OCCC(F)(F)C(F)(F)C(F)(F)C(F)(F)F`, the molecule was called inactive.

On to `NCC(F)(F)C(F)(F)C(F)(F)C(F)(F)F`, for which the outcome was inactive. Consider `FC(F)(F)C(F)(F)C(F)(F)C(F)(F)C(F)(F)C(F)(F)I`, for which the outcome was inactive. Turning to `O=S(=O)(O)CCC(F)(F)C(F)(F)C(F)(F)C(F)(F)C(F)(F)C(F)(F)F`, the result was inactive.
